Screens: PubChem BioAssay, National Center for Advancing Translational Sciences (NCATS)
HP1b binding inh: HP1-beta chromodomain-methylated histone interaction inhibition; P83916; AlphaScreen HP1-beta / biotin-H3K9me3 peptide binding; Potency, µM (titrated, usually from 114 µM), inactives show at the top dose activity change, negative = inhibition, actives largely listed as inhibitors; actives 0.56% (n = 390,000); AID 540317; note: nearly all actives have a fitted effect of over 70% in size
Target sequence (P83916 whole entry, looked up): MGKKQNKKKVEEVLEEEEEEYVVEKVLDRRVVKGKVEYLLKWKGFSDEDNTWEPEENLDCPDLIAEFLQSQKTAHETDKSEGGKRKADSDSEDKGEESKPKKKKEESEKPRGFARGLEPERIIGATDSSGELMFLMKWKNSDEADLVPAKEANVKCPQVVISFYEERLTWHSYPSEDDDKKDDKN
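HP1-beta protein (50 nM final) preincubated 30 min at room temperature with biotinylated H3(1-18)K9me3 peptide (50 nM) in PBS pH 7.4, 0.01% Tween-20, then compound added for 30 min. AlphaScreen streptavidin donor/nickel chelate acceptor beads (10 ug/mL final), 30 min dark, luminescence read.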
JMJD2A Tudor: blocks the human JMJD2A Tudor domain; actives 4.4% (n = 390,000); Potency, µM (highest dose often 114 µM), inactives show top-dose activity change, negative = inhibition, actives largely listed as inhibitors; AlphaScreen JMJD2A-Tudor / H3K4me3 peptide binding; O75164; note: % is set by controls: 0 for no effect and ±100 for the full control effect; nearly all actives have a fitted effect of over 50% in size
Sfp inh: blocks B. subtilis Sfp PPTase activity; Potency, µM, inactives show largest response in the series, negative = inhibition, actives largely listed as inhibitors; Q9F4F7; AID 1490; actives 3.5% (n = 310,000); Biochemical Sfp PPTase activity, qHTS;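 note: the enzyme is Sfp with the accession as filed and its product quenches rhodamine fluorescence; 0% = enzyme reaction without inhibitor and -100% = no enzyme wells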
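Reaction rates are the 30-min fluorescence difference (ex 525, em 598 nm) in wells containing 15 nM Sfp, 5 uM rhodamine-CoA and 12.5 uM BHQ-2-YbbR at pH 7.6 with 10 mM MgCl2.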
G9a block: G9a (human) methyltransferase inhibition. Q96KQ7. G9a H3K9 monomethylation, AlphaScreen, 2 h. Potency, µM (doses to about 102 µM), without a hit: top-dose activity, negative = inhibition, most hits filed as inhibitors. actives 8.8% (n = 350,000); note: % is set by controls: 0 for no effect and ±100 for the full control effect; nearly all actives have a fitted effect of over 75% in size
Target sequence (Q96KQ7 913-1193 limits assumed): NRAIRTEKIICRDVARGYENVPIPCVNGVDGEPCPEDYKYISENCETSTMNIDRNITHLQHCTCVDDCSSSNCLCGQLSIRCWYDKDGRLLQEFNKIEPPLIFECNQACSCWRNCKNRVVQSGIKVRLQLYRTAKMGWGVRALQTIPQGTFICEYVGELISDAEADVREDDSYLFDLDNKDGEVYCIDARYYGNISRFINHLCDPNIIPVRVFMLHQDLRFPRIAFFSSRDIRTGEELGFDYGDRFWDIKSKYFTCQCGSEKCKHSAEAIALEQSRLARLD
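G9a (20 nM) preincubated 15 min RT with compounds, then 500 nM biotinylated H3K9 peptide and 20 uM SAM added; 2 h RT reaction. Monomethyl-H3K9 product detected by AlphaScreen with anti-H3K9me1 antibody, streptavidin donor and anti-rabbit IgG acceptor beads.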
PLK1 PBD inh: inhibitors of human PLK1 polo-box domain binding; Plk1 PBD binding of FITC phosphopeptide, fluorescence polarization; Potency, µM, for the others: max response, negative = inhibition, actives largely listed as inhibitors; actives 2.8% (n = 360,000); AID 720504; note: series mostly up to about 57 µM; % is set by controls: 0 for no effect and ±100 for the full control effect; nearly all actives have a fitted effect of over 65% in size
BAZ2B block: blocks human BAZ2B; Q9UIF8; AlphaScreen BAZ2B-H3K14Ac peptide displacement; Potency, µM (series often up to 114 µM), inactives show at the top dose activity change, negative = inhibition, most hits filed as inhibitors; actives 4.4% (n = 360,000); AID 504333; note: % is set by controls: 0 for no effect and ±100 for the full control effect; nearly all actives have a fitted effect of over 60% in size
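In this displacement format the biotinylated H3(5-23) peptide acetylated at Lys14 serves as ligand at 50 nM, with BAZ2B at 50 nM in PBS pH 7.4 containing 0.01% Tween-20. Donor and acceptor beads are 10 ug/mL final.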
An asterisk follows results filed as active; ! = not confirmed by another sample; [ ] = dose if it differs, or a comment. The list is not random: actives were taken first. Their share in the collection is about 12%. Calls come from the whole dose curve; as a rule, active = well fitted curve in the direction sought with a large enough effect; inconclusive = small, poorly fitted or top-dose-only effect, or another doubt; inactive = no such curve, though single readings can be large; an effect the other way counts as inactive or inconclusive. Potency is the fitted concentration of half-maximal effect.

Screening O=C(COc1ccc(Br)cc1)N1CCN(Cc2ccc3c(c2)OCO3)CC1 returned HP1b binding inh inconclusive, JMJD2A Tudor 8.9µM*, Sfp inh inconclusive, PLK1 PBD inh -8% and BAZ2B block 50µM*.
`CCN(CC)C(=O)CN1CCN(c2ccccc2F)CC1` gave HP1b binding inh inconclusive, JMJD2A Tudor 8.9µM*, Sfp inh -20%, G9a block 32µM*, PLK1 PBD inh 2% and BAZ2B block inconclusive.
Screening C#CCOc1ccc(Br)cc1C(c1c(C)[nH][nH]c1=O)c1c(C)[nH][nH]c1=O returned HP1b binding inh 43%, JMJD2A Tudor 0%, Sfp inh 3%, G9a block -3%, PLK1 PBD inh inconclusive and BAZ2B block -18%.
Screening CCC(=O)O[C@@](Cc1ccccc1)(c1ccccc1)[C@@H](C)CN(C)C returned Sfp inh 8% and G9a block 25%[21.5 µM].
Screening CCOC(=O)c1cccc(NC(=O)c2c(O)[nH]c(=O)[nH]c2=O)c1 returned HP1b binding inh inconclusive, JMJD2A Tudor inconclusive and PLK1 PBD inh -3%.
For CC1=Nc2ccccc2/C1=C/c1c(O)n(C)c(=O)[nH]c1=O the results were HP1b binding inh 12%, JMJD2A Tudor -20%, Sfp inh 12%, PLK1 PBD inh inconclusive and BAZ2B block -4%.
CCOC(=O)c1cc(C)sc1/N=C/C1C(=O)NC(=S)NC1=O was read as HP1b binding inh -16%, JMJD2A Tudor inconclusive, Sfp inh 20µM*, G9a block 40µM*, PLK1 PBD inh 5.3µM* and BAZ2B block -33%.
For CC1CN=C(Nc2ccc(N(C)C)cc2)S1 (configuration not stated) the results were HP1b binding inh -34%, JMJD2A Tudor 40µM*, Sfp inh 9%, G9a block 35µM*, PLK1 PBD inh -12% and BAZ2B block inconclusive.
Screening Cc1c(N=Nc2c(O)n(C)c(=O)n(C)c2=O)c(=O)n(-c2ccccc2)n1C returned HP1b binding inh 26%, JMJD2A Tudor -30%, Sfp inh -28%, G9a block inconclusive, PLK1 PBD inh 2% and BAZ2B block 35µM*.
`COc1cccc(C2Nc3ccccc3C(=O)N2Cc2ccccc2)c1` (configuration not stated) gave HP1b binding inh 73%, JMJD2A Tudor -1% and PLK1 PBD inh 0%.
For C=CCN1CC[C@]23c4c5ccc(O)c4O[C@H]2/C(=N/NC(=O)c2ccccc2)CC[C@@]3(O)[C@H]1C5 the results were HP1b binding inh 31%, JMJD2A Tudor -16%, Sfp inh 1%, G9a block 35µM* and PLK1 PBD inh -5%.
For C=CCn1c(O)c(C(C)=Nc2ccc(C(=O)OCC)cc2)c(=O)[nH]c1=O the results were HP1b binding inh 30%, JMJD2A Tudor 5%, Sfp inh -29%, G9a block inconclusive, PLK1 PBD inh -4% and BAZ2B block 79µM*.
For C[C@@H]1Cc2c(Cl)cc(C(=O)N[C@H](Cc3ccccc3)C(=O)O)c(O)c2C(=O)O1 the results were Sfp inh 6%.
For COc1ccc(OC)c(C(Nc2ccccc2)P(=O)(OC(C)C)OC(C)C)c1 (configuration not stated) the results were HP1b binding inh 19%, JMJD2A Tudor 0%, Sfp inh 13%, G9a block inconclusive, PLK1 PBD inh 7% and BAZ2B block -11%.
Cc1ccnc(-n2c(C)nc3ccccc3c2=O)c1 was read as HP1b binding inh inconclusive, JMJD2A Tudor inconclusive, Sfp inh -7%, G9a block -2%[59 µM], PLK1 PBD inh 27µM* and BAZ2B block 1%.
`Cc1c(N=Cc2c(O)n(Cc3ccccc3)c(=O)[nH]c2=O)c(=O)n(-c2ccccc2)n1C` gave HP1b binding inh 20%, JMJD2A Tudor 3%, Sfp inh 8%, G9a block -10%, PLK1 PBD inh -2% and BAZ2B block -6%.
CCCCSP(=O)(SCCCC)SCCCC was read as Sfp inh 2%.
CCC(=NCCCN1CCOCC1)c1c(O)n(Cc2ccccc2)c(=O)[nH]c1=O was read as HP1b binding inh 28%, JMJD2A Tudor -1%, Sfp inh 2%, G9a block 13µM*, PLK1 PBD inh -2% and BAZ2B block 11%.
For CCCCCCNC(=O)N[C@@H](Cc1ccc(O)cc1)C(=O)NCCC[C@H]1CN2C(=NC[C@H]2C)N1CC1CCC1 the results were HP1b binding inh 12%, JMJD2A Tudor -17%, Sfp inh 9%, G9a block inconclusive, PLK1 PBD inh inconclusive and BAZ2B block 1%.
N#Cc1ccc(C(=O)N2CCN(c3nc4ccc(F)cc4s3)CC2)cc1 was read as HP1b binding inh 40%, JMJD2A Tudor 0%, G9a block 5%[59 µM] and BAZ2B block 0%.
Screening CCOc1ccccc1OCCCCN1CCCC1 returned HP1b binding inh inconclusive, JMJD2A Tudor 32µM*, Sfp inh inconclusive, G9a block inconclusive, PLK1 PBD inh 0% and BAZ2B block inconclusive.
CC/C(=N\NC(=O)c1ccccc1O)c1c(O)n(C2CCCCC2)c(=O)[nH]c1=O was read as HP1b binding inh 8%, JMJD2A Tudor -33%, Sfp inh 11%, G9a block inconclusive, PLK1 PBD inh inconclusive and BAZ2B block -2%.
Screening C=CCn1c(O)c(/C(CC)=N/NC(=S)Nc2ccccc2)c(=O)[nH]c1=O returned HP1b binding inh 18%, JMJD2A Tudor -10%, Sfp inh 22µM*, PLK1 PBD inh -14% and BAZ2B block -10%.
O=C1NC(=S)NC(=O)C1=Cc1c(Cl)cccc1Cl was read as HP1b binding inh 4%[57 µM], JMJD2A Tudor -12% and PLK1 PBD inh 4.7µM*.
O[C@@H]1[C@@H]2O[P@@](O)(=S)OC[C@H]2O[C@H]1n1cnc2cc(Cl)c(Cl)cc21 was read as Sfp inh 0%.
`N[C@H](Cn1ccc(=O)c(O)c1)C(=O)O` gave Sfp inh -3% and G9a block 18%[21.5 µM].
